Assay results reported in PubChem BioAssay (Tox21).
Activity calls are given as the source filed them. Calls follow the shape of the dose curve; as a rule, active = well fitted curve in the direction sought with a large enough effect in the repeat runs; inconclusive = weak or mixed curves; inactive = flat fitted curve, though single readings scatter.

Experiment: qHTS assay to test for compound auto fluorescence at 460 nm (blue) in HepG2 cells (AID 720687)
Conditions: autofluorescence 405/460 nm, 1 h; series mostly up to 91.3 µM; fluorescence, % of fluorescent control: at the top concentration
In short: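 HepG2 cells in MEM with 10% FBS, attached overnight at 37 C, were exposed to compound or DMSO for 1 hr at 37 C, 5% CO2. Blue fluorescence was read at 405/460 nm, with triamterene as reference fluorophore.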
% is scaled to controls: 0 for no effect and ±100 for the full control effect.

Row | SMILES | fluorescence, % of fluorescent control | Potency
1 | O=C1CCc2cc(OCCCCc3nnnn3C3CCCCC3)ccc2N1 | -0.0801% [at 46 µM] (inactive) | –
2 | CCCNCCC | 0.0449% (inactive) | –
3 | CC(C(=O)O)c1ccc2c(c1)[nH]c1ccc(Cl)cc12 (stereo unspecified) | 0.136% [at 46 µM] (inactive) | –
4 | O=C1CCc2ccc(OCCCCN3CCN(c4cccc(Cl)c4Cl)CC3)cc2N1 | -0.0721% [at 46 µM] (inactive) | –
5 | COC(=O)C1=C(C)NC(C)=C(C(=O)OCCN2CCN(C(c3ccccc3)c3ccccc3)CC2)C1c1cccc([N+](=O)[O-])c1 (stereo unspecified) | -0.0392% [at 46 µM] (inactive) | –
6 | C#C[C@]1(OC(C)=O)CC[C@H]2[C@@H]3CCC4=C[C@@H](OC(C)=O)CC[C@@H]4[C@H]3CC[C@@]21C | – | inactive
7 | Nc1nc(-c2ccccc2)cs1 | -0.0113% (inactive) | –
8 | CC1(C)[C@@H](O)CC[C@]2(C)[C@H]3C(=O)C=C4[C@@H]5C[C@@](C)(C(=O)O)CC[C@]5(C)CC[C@@]4(C)[C@]3(C)CC[C@@H]12 | – | inactive
9 | COc1cccc2c1C(=O)c1c(O)c3c(c(O)c1C2=O)C[C@@](O)(C(C)=O)C[C@@H]3O[C@H]1C[C@H](N)[C@H](O)[C@H](C)O1 | – | inactive
10 | CCc1cccc(CC)c1NC(=O)CN(CC(=O)O)CC(=O)O | 0.148% [at 18.6 µM] (inactive) | –
11 | Cc1c(C)c2c(c(C)c1OC(=O)c1cccnc1)CC[C@@](C)(CCC[C@H](C)CCC[C@H](C)CCCC(C)C)O2 | 0.0072% [at 46 µM] (inactive) | –
12 | CN1CCC[C@@H]1CCO[C@](C)(c1ccccc1)c1ccc(Cl)cc1 | -0.255% [at 46 µM] (inactive) | –
13 | Clc1ccnc(Cl)n1 | -0.0573% [at 95.7 µM] (inactive) | –
14 | O=C1c2ccccc2C(=O)N1SC1CCCCC1 | – | inactive
15 | CNc1ccc([N+](=O)[O-])cc1 | -0.401% (inactive) | –
16 | CCOC(=O)c1ccc(C2CCC(NC[C@H](O)COc3ccc(O)c(NS(C)(=O)=O)c3)CC2)cc1 (stereo partly specified) | 0.149% (inactive) | –
